Experimental data taken from PubChem BioAssay (NCI).
This is part of a sample that, as a whole, favours compounds with a hit. Of some 79,000 tested, about 15% had one in any assay. The source made the active and inactive calls. Cut-off read from the data, not from the text of the source: active = growth inhibition above about 70%; inactive = the rest.

Legend:
[1] = NCI Yeast Anticancer Drug Screen. Data for the rad52 strain (AID 147);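 note: 0% = growth of vehicle-treated control cultures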; conditions: S. cerevisiae rad52 mutant growth inhibition, active compounds read high
Procedure, shortened: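 Inhibition of yeast growth, referenced to vehicle controls, was the measured output for a strain with defective DNA damage repair.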

[2] = NCI Yeast Anticancer Drug Screen. Data for the wt1 strain (AID 149);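 note: 0% = growth of vehicle-treated wt1 cultures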; conditions: S. cerevisiae wt1 strain (SPY 50644) growth inhibition, active compounds read high
Procedure, shortened: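 Compounds are added to wt1 yeast cultures. Growth is then measured. Inhibition is expressed relative to vehicle-treated controls.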

[3] = NCI Yeast Anticancer Drug Screen. Data for the rad50EPP+ strain (AID 151);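 note: 0% = growth of vehicle-treated control cultures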; conditions: S. cerevisiae rad50 mutant strain, active compounds read high
Procedure, shortened: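 Genetically defined yeast (rad50EPP+, DNA damage repair alteration) is grown with compound, and inhibition of growth is expressed relative to vehicle-treated controls.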

[4] = NCI Yeast Anticancer Drug Screen. Data for the mgt1 strain (AID 153); conditions: S. cerevisiae mgt1 mutant growth inhibition, active compounds read high
Procedure, shortened: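 In the mgt1 strain, test compounds were added and growth inhibition was determined relative to vehicle-treated controls.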

[5] = NCI Yeast Anticancer Drug Screen. Data for the rad50 strain (AID 155);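 note: 0% = growth of vehicle-only cultures of the same strain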; conditions: S. cerevisiae rad50 strain growth inhibition, active compounds read high
Procedure, shortened: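 Inhibition values express reduced yeast growth in compound-treated cultures relative to vehicle-treated controls.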

[6] = NCI Yeast Anticancer Drug Screen. Data for the mec2-1 strain (AID 157); conditions: S. cerevisiae mec2-1 strain, active compounds read high
Procedure, shortened: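 Each compound was tested on mec2-1 yeast, a strain altered in DNA damage repair or cell cycle control. Growth inhibition is reported relative to vehicle.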

[7] = NCI Yeast Anticancer Drug Screen. Data for the rad14 strain (AID 159);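 note: 0% = growth of vehicle-treated control cultures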; conditions: S. cerevisiae rad14 strain growth inhibition, active compounds read high
Procedure, shortened: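 A mutant yeast strain defective in DNA damage repair is treated with compound; inhibition of its growth is scored against untreated, vehicle-exposed cultures.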

[8] = NCI Yeast Anticancer Drug Screen. Data for the sgs1 mgt1 strain (AID 161);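 note: 0% = growth of cultures given vehicle only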; conditions: S. cerevisiae sgs1 mgt1 strain, active compounds read high
Procedure, shortened: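 Mutant yeast exposed to compound; growth scored against vehicle-only wells.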

[9] = NCI Yeast Anticancer Drug Screen. Data for the CLN2oe strain (AID 163);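 note: 0% = growth of vehicle-only control cultures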; conditions: S. cerevisiae CLN2oe strain, active compounds read high
Procedure, shortened: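 First, the altered yeast strain was treated with each compound; second, its growth was measured; finally, inhibition was derived by comparison with vehicle controls.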

[10] = NCI Yeast Anticancer Drug Screen. Data for the cln2 rad14 strain (AID 165);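 note: 0% = growth equal to vehicle treated cultures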; conditions: S. cerevisiae cln2 rad14 strain, active compounds read high
Procedure, shortened: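 Test compounds were added to cln2 rad14 yeast cultures; inhibition of growth was then determined by comparison with vehicle treatment.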

[11] = NCI Yeast Anticancer Drug Screen. Data for the bub3 strain (AID 167); conditions: S. cerevisiae bub3 mutant strain, active compounds read high
Procedure, shortened: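 Steps: expose the mutant yeast strain to compound; grow alongside vehicle-treated cultures; measure growth; express inhibition against the vehicle cultures.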

[12] = NCI Yeast Anticancer Drug Screen. Data for the wt2 strain (AID 169);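 note: 0% = growth of vehicle-treated yeast cultures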; conditions: S. cerevisiae wt2 strain growth inhibition, active compounds read high
Procedure, shortened: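 The panel's yeast strains carry defined changes in DNA repair or cell cycle genes. Each strain is grown with compound, and growth loss is scored relative to vehicle.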

[13] = NCI Yeast Anticancer Drug Screen. Data for the mlh1 strain (AID 171);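 note: 0% = growth of vehicle-treated control cultures of the same strain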; conditions: S. cerevisiae mlh1 strain growth inhibition, active compounds read high
Procedure, shortened: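 Inhibition values reflect reduced yeast growth in the presence of compound, referenced to vehicle controls, using a strain chosen for its alteration in DNA repair or cell cycle control.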

[14] = NCI Yeast Anticancer Drug Screen. Data for the rad18 strain (AID 177); conditions: S. cerevisiae rad18 mutant growth inhibition, active compounds read high
Procedure, shortened: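 Steps: expose repair-mutant yeast to compound; measure growth; express as inhibition relative to vehicle control.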

[15] = at 5.0 µM (retest, dose inferred, filed as 0.5)
[16] = at 50.0 µM (retest, dose inferred, filed as 5.0)

Measured: growth inhibition

O=C1c2ccccc2C(=O)c2c(O)c(NCCNCCO)cc(O)c21
active: [1]; at 33.0 µM 88% | [1]; at 100.0 µM 92% | [2]; at 33.0 µM 71% | [2]; at 100.0 µM 83% | [3]; at 100.0 µM 92% | [4]; at 33.0 µM 91% | [4]; at 100.0 µM 96% | [5]; at 33.0 µM 89% | [5]; [16] 93% | [5]; at 50.0 µM 87.3% | [5]; at 100.0 µM 94% | [6]; at 33.0 µM 84% | [6]; [16] 96% | [6]; at 50.0 µM 87.2% | [6]; at 100.0 µM 86% | [7]; at 33.0 µM 95% | [7]; at 100.0 µM 95% | [8]; [16] 97% | [8]; at 50.0 µM 85.2% | [9]; at 33.0 µM 82% | [9]; at 100.0 µM 93% | [11]; at 33.0 µM 90% | [11]; [16] 97% | [11]; at 50.0 µM 70.7% | [11]; at 100.0 µM 91% | [12]; at 11.0 µM 73% | [12]; at 33.0 µM 81% | [12]; at 100.0 µM 93% | [13]; at 33.0 µM 91% | [13]; at 100.0 µM 94% | [14]; at 33.0 µM 89% | [14]; at 100.0 µM 94%
inactive: [1]; at 1.2 µM -31% | [1]; at 3.7 µM -13% | [1]; at 11.0 µM 6% | [2]; at 1.2 µM 1% | [2]; at 3.7 µM -1% | [2]; at 11.0 µM 9% | [3]; at 1.2 µM -4% | [3]; at 3.7 µM 8% | [3]; at 11.0 µM 2% | [3]; at 33.0 µM 16% | [4]; at 1.2 µM 0% | [4]; at 3.7 µM 4% | [4]; at 11.0 µM 36% | [5]; at 1.2 µM -9% | [5]; at 3.7 µM -1% | [5]; [15] 19% | [5]; at 11.0 µM 21% | [6]; at 1.2 µM -3% | [6]; at 3.7 µM -12% | [6]; [15] 23% | [6]; at 11.0 µM 11% | [7]; at 1.2 µM -5% | [7]; at 3.7 µM -2% | [7]; at 11.0 µM 40% | [8]; [15] 35% | [9]; at 1.2 µM 21% | [9]; at 3.7 µM 33% | [9]; at 11.0 µM 29% | [10]; [15] 11% | [10]; [16] 57% | [10]; at 50.0 µM 65.5% | [11]; at 1.2 µM 13% | [11]; at 3.7 µM 21% | [11]; [15] 39% | [11]; at 11.0 µM 45% | [12]; at 1.2 µM -16% | [12]; at 3.7 µM -4% | [13]; at 1.2 µM -23% | [13]; at 3.7 µM -13% | [13]; at 11.0 µM 44% | [14]; at 1.2 µM -13% | [14]; at 3.7 µM -3% | [14]; at 11.0 µM 20%
